Test results as given in PubChem BioAssay (EPA / NIEHS).
Calls of active or inactive are those of the source. How the source made its calls: active means hit-call score of the fitted dose curve at least 0.9, where 1 is the maximum; inactive means score below 0.9.

Assays:
[1] = read-out: Monokine induced gamma interferon (MIG), CXCL9 (gene 4283); experiment: BSK_KF3CT_MIG: BioMAP Diversity Plus: KF3CT Assay for Monokine induced gamma interferon (MIG) Biomarker Activity (AID 2284248); conditions: primary human keratinocytes with fibroblasts
Procedure, shortened: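 Human keratinocyte–foreskin fibroblast co-culture; MIG measured by ELISA 24 h after chemical dosing, fitted upward versus DMSO. Cytotoxicity was assessed in parallel cultures by SRB total-protein staining read at 560 nm.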

[2] = read-out: Collagen I, COL1A1 (gene 1277); experiment: BSK_hDFCGF_CollagenI: BioMAP Diversity Plus: hDFCGF Assay for Collagen I Biomarker Activity (AID 2284250); conditions: primary human foreskin fibroblasts
Procedure, shortened: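 Cells were primary human foreskin fibroblasts treated for 24 h. Collagen I levels were then determined by ELISA and compared against DMSO controls.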

[3] = read-out: Interferon-inducible T-cell alpha chemoattractant (ITAC), CXCL11 (gene 6373); experiment: BSK_hDFCGF_ITAC: BioMAP Diversity Plus: hDFCGF Assay for Interferon-inducible T-cell alpha chemoattractant (ITAC) Biomarker Activity (AID 2284251); conditions: primary human foreskin fibroblasts
Procedure, shortened: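 Primary human foreskin fibroblasts (hDFCGF system) treated for 24 h; I-TAC quantified by ELISA. Gain-direction fitting versus DMSO; parallel SRB staining of total protein flagged overt cytotoxicity.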

[4] = read-out: Plasminogen activator inhibitor-1 (PAI1), SERPINE1 (gene 5054); experiment: BSK_KF3CT_PAI1: BioMAP Diversity Plus: KF3CT Assay for Plasminogen activator inhibitor-1 (PAI1) Biomarker Activity (AID 2284252); conditions: primary human keratinocytes with fibroblasts
Procedure, shortened: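 Signal is PAI-1 detected by ELISA in a human skin-derived keratinocyte/fibroblast co-culture, 24 h after dosing; DMSO served as negative control and baseline.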

[5] = read-out: Interleukin-8 (IL8), CXCL8 (gene 3576); experiment: BSK_KF3CT_IL8: BioMAP Diversity Plus: KF3CT Assay for Interleukin-8 (IL8) Biomarker Activity (AID 2284254); conditions: primary human keratinocytes with fibroblasts
Procedure, shortened: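 Human keratinocyte/foreskin fibroblast co-culture dosed 24 h; IL-8 measured by ELISA relative to DMSO. Parallel cultures stained with SRB for total protein to flag cytotoxicity.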

[6] = read-out: Collagen I, COL1A1 (gene 1277); experiment: BSK_MyoF_CollagenI: BioMAP Diversity Plus: MyoF Assay for Collagen I Biomarker Activity (AID 2284238); conditions: primary human lung fibroblasts
Procedure, shortened: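 Primary human lung fibroblasts (MyoF system) treated 24 h; Collagen I quantified by ELISA and fitted in positive direction against DMSO. Parallel SRB total-protein staining assessed overt cytotoxicity.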

[7] = read-out: Collagen III, COL3A1 (gene 1281); experiment: BSK_MyoF_CollagenIII: BioMAP Diversity Plus: MyoF Assay for Collagen III Biomarker Activity (AID 2284239); conditions: primary human lung fibroblasts
Procedure, shortened: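 Primary human lung fibroblasts (BioMAP MyoF system) exposed 24 h. Collagen III measured by ELISA; positive-direction fit relative to DMSO.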

[8] = read-out: Actin alpha 1 (ACTA1), ACTA1 (gene 58); experiment: BSK_MyoF_ACTA1: BioMAP Diversity Plus: MyoF Assay for Actin alpha 1 (ACTA1) Biomarker Activity (AID 2284244); conditions: primary human lung fibroblasts
Procedure, shortened: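 Measured by ELISA: alpha-smooth muscle actin in human primary lung fibroblasts 24 h after dosing, with DMSO as baseline and upward signal change as the fitted direction.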

[9] = read-out: Interleukin 2 (IL2), IL2 (gene 3558); experiment: BSK_BT_xIL2: BioMAP Diversity Plus: BT Assay for Interleukin 2 (IL2) Biomarker Activity (AID 2284245); conditions: primary human B cells with PBMC
Procedure, shortened: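 Secreted interleukin-2 from human B cell/PBMC co-cultures, measured 24 h post-dosing by Luminex multiplex immunoassay. Upward-direction curve fitting against DMSO baseline.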

[10] = read-out: Basic fibroblast growth factor (bFGF), FGF2 (gene 2247); experiment: BSK_MyoF_bFGF: BioMAP Diversity Plus: MyoF Assay for Basic fibroblast growth factor (bFGF) Biomarker Activity (AID 2284246); conditions: primary human lung fibroblasts
Procedure, shortened: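 In this multiplexed cell system, lung fibroblasts (human primary) receive test chemical for 24 h before ELISA detection of bFGF; DMSO defines baseline and the analysis direction is positive.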

[11] = read-out: Collagen IV, COL4A1 (gene 1282); experiment: BSK_MyoF_CollagenIV: BioMAP Diversity Plus: MyoF Assay for Collagen IV Biomarker Activity (AID 2284247); conditions: primary human lung fibroblasts
Procedure, shortened: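 Activity is scored as a signal increase over DMSO in an ELISA for Collagen IV, measured on human lung fibroblasts at 24 h after chemical treatment. Cytotoxicity is checked in parallel cultures by sulforhodamine B total-protein staining.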

[12] = read-out: Plasminogen activator inhibitor-1 (PAI1), SERPINE1 (gene 5054); experiment: BSK_MyoF_PAI1: BioMAP Diversity Plus: MyoF Assay for Plasminogen activator inhibitor-1 (PAI1) Biomarker Activity (AID 2284256); conditions: primary human lung fibroblasts;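 on outcome: PAI-1 read 24 h after compound addition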
Procedure, shortened: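 Primary human lung fibroblasts treated with chemical for 24 h; PAI-1 levels quantified by ELISA relative to DMSO. Cytotoxicity was assessed in parallel cultures by SRB total-protein staining (0.1% SRB after 10% TCA fixation, 560 nm).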

[13] = read-out: Interleukin-8 (IL8), CXCL8 (gene 3576); experiment: BSK_MyoF_IL8: BioMAP Diversity Plus: MyoF Assay for Interleukin-8 (IL8) Biomarker Activity (AID 2284261); conditions: primary human lung fibroblasts
Procedure, shortened: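 Human lung fibroblast (MyoF system) cultures dosed for 24 h, then IL-8 measured by ELISA. Response taken relative to DMSO; parallel SRB total-protein staining for cytotoxicity.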

Decorin, DCN (gene 1634) = experiment: BSK_MyoF_Decorin: BioMAP Diversity Plus: MyoF Assay for Decorin Biomarker Activity (AID 2284265); conditions: primary human lung fibroblasts
Procedure, shortened: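 Human lung fibroblast cultures were dosed for 24 h, and decorin was then measured by ELISA. Parallel cultures were stained with sulforhodamine B for total protein as a cytotoxicity check. Gain of signal was fitted relative to DMSO.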

[14] = BSK_MyoF_SRB: Viability Assessment in the BioMAP Diversity Plus: MyoF Assay (AID 2284267); conditions: primary human lung fibroblasts;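 further: total protein by SRB absorbance in parallel cultures as cytotoxicity measure; cells assessed 24 h after compound addition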
Procedure, shortened: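 Cytotoxicity in primary human lung fibroblasts is gauged by SRB total-protein staining 24 h after dosing, with DMSO as the negative control.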

For `CCCCOC(=O)COC(=O)c1ccccc1C(=O)OCCCC`, the outcome [1] was “inactive”, the outcome [2] was “inactive” and the outcome [3] was “inactive”. For the same compound, the outcome [4] was “inactive” and the outcome [5] was “inactive”.
With `CCOP(=O)(OCC)SCCSCC` the outcome [6] was “inactive”, the outcome [7] was “inactive” and the outcome [8] was “inactive”. The outcome [9] was “inactive”, the outcome [10] was “inactive” and the outcome [11] was “inactive”. The outcome [12] was “inactive”, the outcome [13] was “inactive” and the outcome (Decorin, DCN (gene 1634)) was “inactive”. The outcome [14] was “inactive”.
For `c1ccc2sc(SNC3CCCCC3)nc2c1`, the outcome [6] was “inactive”, the outcome [7] was “inactive” and the outcome [8] was “inactive”. For the same compound, the AC50 [9] was 28.9 µM (active), the outcome [10] was “inactive” and the outcome [11] was “inactive”. The outcome [12] was “inactive”, the AC50 [13] was 6.46 µM (active) and the outcome (Decorin, DCN (gene 1634)) was “inactive”.
With `CCOC(=O)CCN(SN(C)C(=O)Oc1cccc2c1OC(C)(C)C2)C(C)C` the outcome [6] was “inactive”, the outcome [7] was “inactive” and the AC50 [8] was 29.3 µM (active). The AC50 [9] was 36.3 µM (active), the outcome [10] was “inactive” and the outcome [11] was “inactive”. The outcome [12] was “inactive”, the outcome [13] was “inactive” and the outcome (Decorin, DCN (gene 1634)) was “inactive”.
In the case of `Cc1cc(Cl)ccc1OC(C)C(=O)O` (centres undefined), the outcome [6] is reported as “inactive”, the outcome [7] is reported as “inactive” and the outcome [8] is reported as “inactive”. The outcome [9] was “inactive”, the outcome [10] was “inactive” and the outcome [11] was “inactive”. The outcome [12] was “inactive”, the outcome [13] was “inactive” and the outcome (Decorin, DCN (gene 1634)) was “inactive”.
With `CCOC(=O)C(SP(=S)(OC)OC)c1ccccc1` (centres undefined) the outcome [6] was “inactive”, the outcome [7] was “inactive” and the AC50 [8] was 20 µM (active). The outcome [9] was “inactive”, the outcome [10] was “inactive” and the outcome [11] was “inactive”. The outcome [12] was “inactive”, the outcome [13] was “inactive” and the outcome (Decorin, DCN (gene 1634)) was “inactive”.
With `CCOP(=O)(OCC)OC(=CCl)c1ccc(Cl)cc1Cl` the AC50 [6] was 35.8 µM (active), the AC50 [7] was 30.7 µM (active) and the AC50 [8] was 30.5 µM (active). For the same compound, the AC50 [9] was 20 µM (active), the outcome [10] was “inactive” and the outcome [11] was “inactive”. For the same compound, the outcome [12] was “inactive”, the outcome [13] was “inactive” and the AC50 (Decorin, DCN (gene 1634)) was 20 µM (active).
In the case of `O=C(Cc1ccccc1)OCCc1ccccc1`, the outcome [1] is reported as “inactive”, the outcome [2] is reported as “inactive” and the outcome [3] is reported as “inactive”. For the same compound, the outcome [4] was “inactive” and the outcome [5] was “inactive”.
In the case of `CCCCN(CCCC)C(=S)[S-].CCCCN(CCCC)C(=S)[S-].[Ni+2]`, the outcome [6] is reported as “inactive”, the outcome [7] is reported as “inactive” and the outcome [8] is reported as “inactive”. For the same compound, the outcome [9] was “inactive”, the outcome [10] was “inactive” and the outcome [11] was “inactive”. For the same compound, the outcome [12] was “inactive”, the outcome [13] was “inactive” and the outcome (Decorin, DCN (gene 1634)) was “inactive”. For the same compound, the outcome [14] was “inactive”.
With `CC(C)(COCC1CO1)COCC1CO1` (centres undefined) the outcome [6] was “inactive”, the outcome [7] was “inactive” and the outcome [8] was “inactive”. The outcome [9] was “inactive”, the outcome [10] was “inactive” and the outcome [11] was “inactive”. For the same compound, the outcome [12] was “inactive”, the outcome [13] was “inactive” and the outcome (Decorin, DCN (gene 1634)) was “inactive”.
In the case of `CCN(CC)C(=O)C(Cl)=C(C)OP(=O)(OC)OC`, the outcome [6] is reported as “inactive”, the AC50 [7] is reported as 0.016 µM (active) and the AC50 [8] is reported as 0.0702 µM (active). For the same compound, the outcome [9] was “inactive”, the outcome [10] was “inactive” and the outcome [11] was “inactive”. For the same compound, the outcome [12] was “inactive”, the outcome [13] was “inactive” and the outcome (Decorin, DCN (gene 1634)) was “inactive”.
With `OCCCCO` the outcome [1] was “inactive”, the outcome [2] was “inactive” and the outcome [3] was “inactive”. For the same compound, the outcome [4] was “inactive” and the outcome [5] was “inactive”.
With `O=[N+]([O-])c1ccc(Nc2ccccc2)cc1` the outcome [6] was “inactive”, the outcome [7] was “inactive” and the outcome [8] was “inactive”. The outcome [9] was “inactive”, the outcome [10] was “inactive” and the outcome [11] was “inactive”. The outcome [12] was “inactive”, the outcome [13] was “inactive” and the outcome (Decorin, DCN (gene 1634)) was “inactive”.
With `CC(C)N(C(=O)CCl)c1ccccc1` the AC50 [6] was 3.62 µM (active), the AC50 [7] was 1.12 µM (active) and the AC50 [8] was 2.84 µM (active). For the same compound, the AC50 [9] was 11.8 µM (active), the AC50 [10] was 4 µM (active) and the AC50 [11] was 4.16 µM (active). The AC50 [12] was 3.09 µM (active), the AC50 [13] was 20 µM (active) and the AC50 (Decorin, DCN (gene 1634)) was 6 µM (active). For the same compound, the AC50 [14] was 3.67 µM (active).
With `c1ccc(-c2cccc(-c3ccccc3)c2)cc1` the AC50 [6] was 26.4 µM (active), the AC50 [7] was 32.9 µM (active) and the AC50 [8] was 20 µM (active). For the same compound, the outcome [9] was “inactive”, the outcome [10] was “inactive” and the outcome [11] was “inactive”. For the same compound, the outcome [12] was “inactive”, the AC50 [13] was 20 µM (active) and the outcome (Decorin, DCN (gene 1634)) was “inactive”.
With `O=[N+]([O-])c1cccc2ccccc12` the outcome [6] was “inactive”, the outcome [7] was “inactive” and the outcome [8] was “inactive”. For the same compound, the outcome [9] was “inactive”, the outcome [10] was “inactive” and the outcome [11] was “inactive”. The outcome [12] was “inactive”, the outcome [13] was “inactive” and the outcome (Decorin, DCN (gene 1634)) was “inactive”.
In the case of `C#CCOC(=O)/C=C(C)/C=C/CC(C)CCCC(C)C` (centres undefined), the outcome [6] is reported as “inactive”, the outcome [7] is reported as “inactive” and the AC50 [8] is reported as 16.4 µM (active). The outcome [9] was “inactive”, the outcome [10] was “inactive” and the outcome [11] was “inactive”. For the same compound, the outcome [12] was “inactive”, the AC50 [13] was 4.33 µM (active) and the outcome (Decorin, DCN (gene 1634)) was “inactive”. The outcome [14] was “inactive”.
For `[Cl][Sn]([c]1ccccc1)([c]1ccccc1)[c]1ccccc1`, the AC50 [6] was 0.0894 µM (active), the AC50 [7] was 0.402 µM (active) and the AC50 [8] was 0.102 µM (active). For the same compound, the AC50 [9] was 0.395 µM (active), the AC50 [10] was 0.324 µM (active) and the AC50 [11] was 0.286 µM (active). The AC50 [12] was 0.169 µM (active), the outcome [13] was “inactive” and the AC50 (Decorin, DCN (gene 1634)) was 0.167 µM (active).
